Results filed as inconclusive are left out.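 The calls were made as follows: active = GFP response, as percent of the DMSO control, above the screen-wide mean plus 3 SD, about 139; inconclusive = no response measured because the compound's own fluorescence interfered; inactive = the rest.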
Assay: modulators of MEP2-GFP levels in yeast, primary screen, S. cerevisiae, multiplex flow cytometry (AID 1867);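 also: median GFP channel fluorescence of barcode-gated MEP2-GFP cells measured by flow cytometry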
Settings: S. cerevisiae MEP2-GFP strain, 3 h, at 10 µM, hits give high values, 100% means same as DMSO wells

GFP response vs DMSO, inactive:
Cc1ccc2[nH]c3c(c2c1)CN(C)CC3 107%
COc1ccc2[nH]c3c(c2c1)CCn1c-3nc2ccccc2c1=O 105%
CC(=O)O[C@H]1CSC[C@H]1NC(=O)c1ccccc1 91.8%
CC(=O)Oc1ccc2occ(/C=N/c3cc(=O)[nH]c(=S)[nH]3)c(=O)c2c1 102%
O=C(O)CCSc1nc2ccccc2s1 99.9%
CCOc1ccc(C(=O)/C=C/c2cc(OC)c(OC)c(OC)c2)cc1 105%
COC(=O)c1cc(OC)c(OC)c(OC)c1[N+](=O)[O-] 97.9%
COC(=O)c1[nH]c2ccccc2c1NC(=O)CN1CCN(C/C=C/c2ccccc2)CC1 106%
Cc1ncc([N+](=O)[O-])n1CC(C)O (centres undefined) 103%
Clc1ccccc1CN1CCc2sccc2C1 104%
CC[C@]1(O)C[C@@H]2CN(CCc3c([nH]c4ccccc34)[C@@](C(=O)OC)(c3cc4c(cc3OC)N(C)[C@H]3[C@@](O)(C(=O)OC)[C@H](OC(C)=O)[C@]5(CC)C=CCN6CC[C@]43[C@@H]65)C2)C1 101%
O=C(CCCN1CC=C(n2c(=O)[nH]c3ccccc32)CC1)c1ccc(F)cc1 95.9%
CCOc1cccc(N2C(=O)CC(N(CCc3ccc(OC)c(OC)c3)C(=O)CC)C2=O)c1 (centres undefined) 105%
COC(=O)C1=C(C)NC(C)=C(C(=O)OC)C1c1ccccc1[N+](=O)[O-] 104%
CC(COc1ccccc1)NC(C)C(O)c1ccc(O)cc1 (centres undefined) 101%
COc1ccc2oc(=O)c(-c3nc(C)cs3)cc2c1 101%
CC(=O)Oc1cc(C(C)C)c(OCCN(C)C)cc1C 104%
O=C(NNC(=O)c1cccs1)c1ccco1 104%
CC(C)Oc1ccc(C(CC(=O)O)c2ccc(F)cc2)cc1 (centres undefined) 108%
Cc1ccccc1-c1coc2cc(O)ccc2c1=O 96.9%
CCN(CC)CCOC(=O)C1(C2CCCCC2)CCCCC1 101%
NC(=O)OCC(COC(N)=O)c1ccccc1 98.9%
CC(C)[N+]1(C)[C@@H]2CC[C@H]1CC(OC(=O)C(CO)c1ccccc1)C2 (some centres undefined) 95.9%
Cc1ccccc1OCCSc1nc2ncnc(N)c2[nH]1 105%
CC(=O)NCCCCCCNC(C)=O 92.8%
CCN(Cc1ccncc1)Cc1nc(Cc2ccccc2Cl)no1 98.9%
CCOC(=O)NN1C(=O)c2ccccc2NC1c1ccc(OC)c(OC)c1 (centres undefined) 103%
COc1ccc2c(c1)c(CC(=O)O)c(C)n2C(=O)c1ccc(Cl)cc1 96.9%
CC1=CC2(O)OCCN(CCO)C2=CC1=O (centres undefined) 102%
Cc1ccccc1C(OCCN(C)C)c1ccccc1 (centres undefined) 98.9%
COC1(C)CC2C(CC1OC(=O)c1cc([N+](=O)[O-])cc([N+](=O)[O-])c1)C2(C)C (centres undefined) 99.9%
O=C1OC(c2ccc(O)cc2)(c2ccc(O)cc2)c2ccccc21 102%
Cn1c(=O)c2c(ncn2CC(O)CO)n(C)c1=O (centres undefined) 99.9%
Cc1cnc(C(=O)N2CCCC(C(=O)c3ccc(Cl)cc3C)C2)cn1 (centres undefined) 99.9%
CN(C)C(=O)C12CCC(C)(c3nc4ccccc4nc31)C2(C)C (centres undefined) 101%
CCOC(=O)c1ccc(N2C(=O)C(CC(N)=O)N(CCc3ccc(OC)c(OC)c3)C2=S)cc1 (centres undefined) 105%
Cc1cnc(C(=O)NCCc2ccc(S(=O)(=O)NC(=O)NC3CCCCC3)cc2)cn1 93.8%
COc1cccc2c1C(=O)O/C2=C/c1ccc2c(c1)OCO2 103%
COc1ccc(C2N3CC4(C)CN2CC(C)(C3)C4)cc1OC (centres undefined) 99.9%

From PubChem BioAssay
